Assay results from PubChem BioAssay (Tox21).
Unmarked numbers belong to inactive results. Records with an inconclusive call do not appear. Entries that show only a call come without a potency. Active and inactive are the calls of the source. Unless noted, the call rests on the fitted dose curve; in most records, active means well fitted curve in the direction sought with a large enough effect in the repeat runs; inconclusive means weak or mixed curves; inactive means no such curve, though single readings can be large; an effect the other way counts as inactive or inconclusive.

Assays:
[1] = molecular target: Luciferin 4-monooxygenase (Photinus pyralis) (UniProt P08659); test: qHTS assay to identify small molecule inhibitors of firefly luciferase (AID 1224835); further: nearly all actives have a fitted effect of over 25% in size
Outline: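 Biochemical qHTS: compounds run as interplate titrations against purified firefly enzyme, with D-luciferin and ATP each at its KM concentration. Light output recorded by CCD imaging.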

[2] = molecular target: Nuclear receptor subfamily 1 group I member 3 (Homo sapiens) (UniProt Q14994); test: qHTS assay to identify small molecule antagonists of the constitutive androstane receptor (CAR) signaling pathway (AID 1224838);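 further: HepG2 cells stably expressing hCAR with CYP2B6 luciferase reporter stimulated by CITCO; nearly all actives have a fitted effect of over 40% in size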
Outline: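 Luminescence from a CYP2B6-2.2kb promoter reporter in hCAR-expressing HepG2 cells reflects CAR signaling. Cells received compounds at 15 concentrations and 50 nM CITCO (final), then incubated 24 h at 37 C/5% CO2.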

[3] = qHTS assay to identify small molecule antagonists of the estrogen related receptor signaling pathway with the pleiotropic PPARgamma coactivator (PGC) from Tox21 10K library - cell viability counter screen (AID 1224840; active means well fitted cell-killing curve with a large enough effect in the repeat runs, not every such curve was filed as active; further: nearly all actives have a fitted effect of over 40% in size)
Outline: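 Cell viability is measured by CellTiter-Fluor fluorescence in PGC/ERR cells that receive compounds after a 6-hour attachment period and are then incubated 17.5 hours at 37 C.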

[4] = qHTS assay to identify small molecule antagonists of the estrogen related receptor signaling pathway with the pleiotropic PPARgamma coactivator (PGC) from Tox21 10K library (AID 1224841; call rule not given here; further: actives are mostly falling curves and most rising ones were filed inactive; nearly all actives have a fitted effect of over 50% in size)
Outline: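 Cells stably carrying the PGC/ERR reporter, seeded at 2,000 per well, received pin-transferred compounds 6 h post-plating. Exposure lasted 18 h at 37 C. Signal: One-Glo luminescence.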

[5] = qHTS assay to identify small molecule agonists of the estrogen related receptor signaling pathway with the pleiotropic PPARgamma coactivator (PGC) from Tox21 10K library (AID 1224842); further: nearly all actives have a fitted effect of over 15% in size
Outline: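 PGC/ERR reporter cell line, 2,000 cells per well, incubated 6 h at 37 C before 23 nL compound in DMSO was added. After 18 h at 37 C, One-Glo luminescence read following 30 min at room temperature.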

[6] = molecular target: Thyrotropin receptor (Homo sapiens) (UniProt P16473); test: qHTS assay to identify small molecule agonists of the thyroid stimulating hormone receptor (TSHR) signaling pathway (AID 1224843; calls by dose curve; further: nearly all actives have a fitted effect of over 45% in size)
Outline: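 HEK293/TSHR, 800 cells/well; cpd 30 min RT; add cAMP-d2 + anti-cAMP-cryptate, 1 h RT; fluorescence read on plate reader. 15-pt titration, n=3.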

[7] = qHTS assay to identify small molecule agonists of the hypoxia (HIF-1) signaling pathway - cell viability counter screen (AID 1224844; calls by dose curve; further: nearly all actives have a fitted effect of over 50% in size)
Outline: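 Viability counter screen: HRE-bla ME-180 cells plated 5 hrs before compound addition, treated 17 hrs at 37C and 5% CO2, then CellTiter-Glo added after the FRET reporter read; luminescence after 30 min.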

[8] = qHTS assay to identify small molecule agonists of H2AX (AID 1224845; active means well fitted activation curve with a large enough effect in the signal ratio in the repeat runs, not every such curve was filed as active; the % refers to the signal ratio)
Outline: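 Wild-type CHO-K1 cells, plated overnight, exposed 3hr at 37C to 15 concentrations (0.76% DMSO final). Lysed, then HTRF anti-pH2AX (S139) cryptate and anti-H2AX-d2 antibodies, 24 hr room temperature; 665/620 nm emission read.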

[9] = qHTS assay to identify small molecule agonists of the hypoxia (HIF-1) signaling pathway (AID 1224846; active means well fitted activation curve with a large enough effect in the signal ratio in the repeat runs, not every such curve was filed as active; the % refers to the signal ratio)
Outline: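 Agonist mode reporter screen. ME-180 cells stably expressing bla under HRE control received test compounds in DMSO for 17 hrs (37C, 5% CO2), and beta-lactamase activity was then detected with the CCF4-AM FRET substrate.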

[10] = qHTS assay to identify small molecule agonists of H2AX - cell viability counter screen (AID 1224847; calls by dose curve; further: top concentration of the series differs between compounds; nearly all actives have a fitted effect of over 30% in size)
Outline: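 Cytotoxicity counter screen in wild-type CHO-K1 cells: a 3 hr compound treatment at 37C across 15 concentrations, followed by CellTiter-Glo luminescence to gauge viable cells.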

[11] = qHTS assay to identify small molecule antagonists of the estrogen related receptor (ERR) signaling pathway from Tox21 library (AID 1224848); further: nearly all actives have a fitted effect of over 50% in size
Outline: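 Compounds dissolved in DMSO are pin-transferred onto ERR reporter cells (2,000 per well) that have settled for 6 h at 37 C. Plates then incubate 18 h at 37 C before ONE-Glo luciferase reagent and a luminescence read 30 min later.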

[12] = qHTS assay to identify small molecule agonists of the estrogen related receptor (ERR) signaling pathway from Tox21 library (AID 1224849; calls by dose curve; further: nearly all actives have a fitted effect of over 15% in size); conditions: ERR reporter cell line, ONE-Glo luciferase, 18 h; at 92.4 µM (top of the series) unless noted
Outline: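 Quantitative HTS in agonist format: NTP ERR cell line, compounds transferred in DMSO after 6 h plating, 18 h incubation at 37 C, ONE-Glo luminescence endpoint.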

[13] = qHTS RealTime-Glo MT Cell Viability Assay in HepG2 cells - 24 hour (AID 1224867); further: nearly all actives have a fitted effect of over 50% in size
Outline: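 Viability was tracked continuously by NanoLuc luminescence from prosubstrate reduced by living HepG2 cells, at successive time points over 40 h of compound exposure. Cells with reagent were preincubated 5 h at 37 °C before compound addition.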

[14] = qHTS RealTime-Glo MT Cell Viability Assay in HEK293 cells - 32 hour (AID 1224868)
Outline: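 Viability tracked continuously by luminescence as live cells reduce a prosubstrate for NanoLuc; HEK293 cells preincubated 5 h, compound-treated at 37 C, and read at 0, 8, 16, 24, 32 and 40 h.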

[15] = A CellTox Green Cytotoxicity Assay to monitor cytotoxicity in HEK293 cells - 0 hour (AID 1224869); further: nearly all actives have a fitted effect of over 50% in size
Outline: (§1)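 Dead-cell fluorescence measured kinetically: asymmetric cyanine dye, HEK293, 600 cells/well, 5 h settle, 23 nL cpd/DMSO, 37 C, reads 0–40 h every 8 h.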

[16] = A CellTox Green Cytotoxicity Assay to monitor cytotoxicity in HEK293 cells - 40 hour (AID 1224871); further: nearly all actives have a fitted effect of over 45% in size; further: potency means the concentration at half of the fitted maximal effect
Outline: as §1

[17] = qHTS assay to identify small molecule agonists of the constitutive androstane receptor (CAR) signaling pathway - cell viability counter screen (AID 1224836); further: nearly all actives have a fitted effect of over 45% in size
Outline: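 Cells were seeded and incubated 4 hrs. Compounds were added across 15 concentrations together with PK11195 at 0.75 uM final. Plates were incubated 23 hrs at 37 C. CellTiter-Fluor was added and fluorescence measured.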

[18] = molecular target: Nuclear receptor subfamily 1 group I member 3 (Homo sapiens) (UniProt Q14994); test: qHTS assay to identify small molecule agonists of the constitutive androstane receptor (CAR) signaling pathway (AID 1224839);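 further: HepG2 cells stably carrying human CAR and a CYP2B6 luciferase reporter; nearly all actives have a fitted effect of over 15% in size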
Outline: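 Cells were plated and incubated 4 hrs, then dosed with compounds at 15 concentrations. PK11195 was added to 0.75 uM final. After 24 hrs at 37 C, luciferase luminescence was measured.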

[19] = qHTS RealTime-Glo MT Cell Viability Assay in HepG2 cells - 40 hour (AID 1224870); further: nearly all actives have a fitted effect of over 50% in size
Outline: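 HepG2 cells (600/well) mixed with RealTime-Glo MT reagent, settled 5 h at 37 C/5% CO2 before compound addition. Nonlytic NanoLuc luminescence from viable-cell prosubstrate reduction read repeatedly during 40 h treatment at 37 C.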

[20] = qHTS assay to identify small molecule antagonists of the constitutive androstane receptor (CAR) signaling pathway - cell viability counter screen (AID 1224837); further: nearly all actives have a fitted effect of over 45% in size
Outline: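 Cells are seeded, rested 4 hr at 37 C/5% CO2, dosed with compound (15-point series) and 50 nM CITCO, incubated a further 23 hr, and then CellTiter-Fluor reagent is added before fluorescence is read. The line is HepG2 with stable hCAR and CYP2B6-2.2kb.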

Chain of Thyrotropin receptor (Homo sapiens) (P16473 whole entry, looked up): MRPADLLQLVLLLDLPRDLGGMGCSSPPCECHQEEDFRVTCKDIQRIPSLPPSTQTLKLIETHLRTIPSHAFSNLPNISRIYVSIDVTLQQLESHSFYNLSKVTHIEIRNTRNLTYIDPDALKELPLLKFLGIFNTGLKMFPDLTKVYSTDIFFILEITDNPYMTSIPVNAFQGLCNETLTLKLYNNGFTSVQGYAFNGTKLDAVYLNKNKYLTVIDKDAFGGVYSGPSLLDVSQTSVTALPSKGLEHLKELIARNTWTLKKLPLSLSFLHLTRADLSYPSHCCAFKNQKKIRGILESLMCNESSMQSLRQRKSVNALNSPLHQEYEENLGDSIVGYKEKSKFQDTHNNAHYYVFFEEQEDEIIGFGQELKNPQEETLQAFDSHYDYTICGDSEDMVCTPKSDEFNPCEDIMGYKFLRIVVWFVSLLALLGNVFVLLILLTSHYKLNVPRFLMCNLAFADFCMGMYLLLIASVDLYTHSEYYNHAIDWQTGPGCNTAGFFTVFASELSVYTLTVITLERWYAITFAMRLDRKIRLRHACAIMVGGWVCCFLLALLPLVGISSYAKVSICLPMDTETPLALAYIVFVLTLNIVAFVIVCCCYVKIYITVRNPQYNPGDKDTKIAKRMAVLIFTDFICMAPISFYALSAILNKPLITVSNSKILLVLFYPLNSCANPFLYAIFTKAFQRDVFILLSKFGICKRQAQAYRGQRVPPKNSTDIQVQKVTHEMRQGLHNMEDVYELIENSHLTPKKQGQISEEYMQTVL
Chain of Nuclear receptor subfamily 1 group I member 3 (Homo sapiens) (Q14994 whole entry, looked up): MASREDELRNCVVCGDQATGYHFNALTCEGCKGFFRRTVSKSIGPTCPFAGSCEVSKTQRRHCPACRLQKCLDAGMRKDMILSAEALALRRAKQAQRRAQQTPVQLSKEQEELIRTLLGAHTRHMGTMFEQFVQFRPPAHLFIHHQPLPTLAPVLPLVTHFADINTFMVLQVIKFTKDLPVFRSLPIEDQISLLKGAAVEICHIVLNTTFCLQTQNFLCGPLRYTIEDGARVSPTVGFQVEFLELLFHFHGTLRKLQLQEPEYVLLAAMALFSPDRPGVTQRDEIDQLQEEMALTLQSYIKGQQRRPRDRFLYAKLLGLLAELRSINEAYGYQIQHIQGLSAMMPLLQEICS
Chain of Luciferin 4-monooxygenase (Photinus pyralis) (P08659 whole entry, looked up): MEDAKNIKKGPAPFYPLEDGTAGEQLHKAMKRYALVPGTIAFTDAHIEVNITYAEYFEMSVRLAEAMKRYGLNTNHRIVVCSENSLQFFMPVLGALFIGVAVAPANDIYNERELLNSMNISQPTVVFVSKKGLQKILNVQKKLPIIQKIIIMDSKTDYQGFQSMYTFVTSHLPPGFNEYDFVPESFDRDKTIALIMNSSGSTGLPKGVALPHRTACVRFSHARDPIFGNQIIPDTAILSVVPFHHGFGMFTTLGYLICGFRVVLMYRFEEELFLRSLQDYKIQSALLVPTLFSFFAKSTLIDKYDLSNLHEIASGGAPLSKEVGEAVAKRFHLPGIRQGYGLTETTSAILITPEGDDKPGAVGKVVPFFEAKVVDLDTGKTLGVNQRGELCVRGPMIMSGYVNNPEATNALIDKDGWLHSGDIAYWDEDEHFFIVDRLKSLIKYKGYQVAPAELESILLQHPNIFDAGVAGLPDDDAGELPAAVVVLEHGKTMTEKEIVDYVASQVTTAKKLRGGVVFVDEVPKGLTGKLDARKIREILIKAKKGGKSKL

Row | SMILES | Potency [1] | Potency [2] | Potency [3] | Potency [4] | Potency [5] | Potency [6] | Potency [7] | Potency [8] | outcome [9] | Potency [10] | Potency [11] | activity change, positive = activation [12] [%] | Potency [13] | Potency [14] | Potency [15] | Potency [16] | Potency [17] | Potency [18] | Potency [19] | Potency [20]
1 | O=C(C(Cl)Cl)N1CCOC12CCCCC2 | inactive | inactive | inactive | inactive | inactive | inactive | inactive | inactive | inactive | inactive | inactive | -5.71 | inactive | inactive | inactive | inactive | – | – | – | –
2 | CC(C)NCC(O)COc1ccc(CCOCC2CC2)cc1 (stereo not given) | – | inactive | inactive | – | – | – | inactive | inactive | – | inactive | – | – | inactive | inactive | inactive | inactive | inactive | inactive | inactive | –
3 | CCOC(=O)C(Br)c1ccccc1 (stereo not given) | – | inactive | inactive | – | – | inactive | inactive | inactive | inactive | inactive | – | – | inactive | inactive | inactive | inactive | inactive | inactive | inactive | –
4 | CC(C)(C)c1cccc(O)c1 | – | – | inactive | inactive | inactive | inactive | – | inactive | inactive | inactive | inactive | 1.25 | inactive | inactive | inactive | inactive | inactive | – | inactive | –
5 | Cc1ccc([N+](=O)[O-])c(N)c1 | – | inactive | inactive | inactive | inactive | inactive | inactive | inactive | inactive | inactive | inactive | -10.6 | inactive | inactive | inactive | inactive | inactive | – | inactive | inactive
6 | CC(C)NC[C@@H](O)COc1cccc2ccccc12 | – | inactive | inactive | – | – | – | – | – | – | inactive | – | – | inactive | inactive | inactive | inactive | inactive | – | inactive | inactive
7 | C=CC(C)(O)CC/C=C(\C)CCC=C(C)C (stereo not given) | – | – | inactive | – | – | – | inactive | inactive | inactive | inactive | – | – | inactive | inactive | inactive | 49 µM (active) | inactive | – | inactive | inactive
8 | CN(C)CC[C@@H](c1ccc(Cl)cc1)c1ccccn1 | – | – | inactive | – | – | inactive | inactive | inactive | – | inactive | – | – | inactive | inactive | inactive | inactive | inactive | – | inactive | –
9 | NC(=O)NS(=O)(=O)c1ccc(Cl)cc1 | inactive | inactive | inactive | – | – | inactive | inactive | inactive | inactive | – | – | – | inactive | inactive | inactive | inactive | – | – | inactive | –
